In PubChem BioAssay (NCI):
Several values for one entry are separate records, joined by “and”; a condition that tells them apart may be missing. Equal values may be shown once. Compounds without any hit were thinned out: in the full panel of roughly 83,000, 20% have a hit.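 The test compound was applied at a single concentration to cells in 96-well plates for 48 hours, and percent growth was recorded.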 A number with no mark means an inactive call. Activity calls are given as the source filed them. Rule for the calls: active = growth percent below 10; inactive = the rest.

Test system: 786-0 renal
Experiment: NCI-60 one-dose screen, 48 h (100 = growth as untreated, 0 = no growth, -100 = all killed)
Settings: 10 µM unless noted

Row | Structure (SMILES) | growth
1 | CC1(C)CC(=O)C2=C(C1)OC(N)=C(c1nc3ccccc3[nH]1)C2c1ccc(Cl)cc1 (stereo unspecified) | 62.1% and 102%
2 | COc1cc(C=O)ccc1Oc1nc(Nc2ccc(F)cc2)nc(N(C)C)n1 | 78.4% and 52%
3 | CCC(=O)c1c2c(c3ccc4c5ccccc5ccc4n13)C(=O)c1ccccc1C2=O | 96.4%
4 | CCCCNC(=S)Nc1ccc(OCc2nc3ccc(Cl)cc3[nH]2)cc1 | 31.3%
5 | Nc1ccc(-c2ccc3ncnc(N4CCc5cc(F)c(Cl)cc54)c3c2)cn1 | -69.8% (active)
6 | N#CC1=C(c2cccs2)Nc2c(c(-c3ccccc3)nn2-c2ccccc2)C12C(=O)Nc1ccc(Cl)cc12 (stereo unspecified) | 22.3%
7 | C=CCn1c(O)c(N=Nc2nc(-c3cc4ccccc4oc3=O)cs2)c2ccccc21 | 47.3%
8 | Fc1ccccc1CNc1nc(SCCN2CCOCC2)nc2c1cnn2CC(Cl)c1ccc(Br)cc1 (stereo unspecified) | 8.8% (active)
9 | O=C(CSc1nnc(-c2ccc(-c3nc4ccc(Cl)cc4[nH]3)cc2)o1)Nc1ccccc1 | -59% (active)
10 | O=C(CSc1nnc(-c2ccc(-c3nc4ccc(Cl)cc4[nH]3)cc2)o1)Nc1ccc(Cl)cc1 | -39.5% (active)
11 | Nc1nc(-c2ccccc2)c(N=Nc2ccc(Cl)cc2Cl)s1 | -51.9% (active)
12 | COc1c(B(O)O)cccc1-c1nc2ccc3cn[nH]c3c2c2c1CCCC2 | 31.8%
13 | Nc1nn2c(-c3cc4cc(Br)ccc4oc3=O)ccnc2c1N=Nc1ccccc1 | -3.59% (active)
14 | O=C1/C(=C/c2cnc(-c3ccccc3)s2)SC(=S)N1Cc1ccc2c(c1)OCO2 | 31.2%
15 | O=C(c1ccc(O)cc1)C1[C@H](c2ccc(Cl)cc2)[C@@H](c2ccccc2)NC12C(=O)Nc1ccc(Br)cc12 (stereo partly specified) | -52.1% (active)
16 | COC(=O)c1cc(C(=O)C(C)(C)C)n2c3ccccc3c3ccccc3c12 | 93%

Row | Structure (SMILES) | growth
17 | COc1ccc2[nH]c(O)c(N=Nc3nc(-c4ccccc4)cs3)c2c1 | -44.8% (active)
18 | CC1CCc2c(sc3nc(SCC(=O)c4cccc([N+](=O)[O-])c4)n(-c4ccccc4)c(=O)c23)C1 (stereo unspecified) | 56.6%
19 | C=CCSc1nnc(-c2ccc(-c3nc4ccc(Cl)cc4[nH]3)cc2)o1 | 76.4%
20 | O=C(Nc1nc2ccccc2s1)Nc1ccccc1Cl | 41%
21 | CC[C@@]12CC(C(=O)OC)=C3Nc4cc5c(cc4[C@@]34CCN(C[C@H]3O[C@H]31)[C@@H]24)[C@@H]1[C@H](O5)[C@@H](O)[C@@]2(CC)CC(C(=O)OC)=C3Nc4cc(O)ccc4[C@@]34CCN1[C@@H]24 | -89.3% (active)
22 | CCOc1ccccc1NC(=O)N/C(N)=N/c1nc2ccccc2s1 | 12.9%
23 | COc1sc(/C=N/NC(=O)c2[nH]c3ccc(Br)cc3c2-c2ccccc2)cc1Cl | -49.8% (active)
24 | COc1cc(CNC(=O)C[C@H](C)CCC=C(C)C)ccc1OCc1cn(-c2ccccc2Cl)nn1 | 87.7%
25 | COc1ccc(-c2cc(C(=O)OCc3ccc(Br)cc3)nn2-c2ccc(S(C)(=O)=O)cc2)cc1OC | 75%
26 | N#CC1=C(c2ccco2)Nc2c(c(-c3ccccc3)nn2-c2ccccc2)C12C(=O)Nc1ccc(Br)cc12 (stereo unspecified) | 43.4%
27 | N/C(=N\c1nc2ccc([N+](=O)[O-])cc2s1)NC(=O)Nc1ccccc1Cl | -32% (active)
28 | S=C(Nc1ccccc1)Nc1ccc(OCc2nc3ccc(Cl)cc3[nH]2)cc1 | 94.5%
29 | COc1ccc(N=Nc2c(N)nn3c(N)c(C#N)c(-c4ccc(C)cc4)nc23)cc1 | 80.9%
30 | O=C(NC(=S)N1CCN(c2ncnc3c2cnn3-c2ccccc2)CC1)c1ccc(F)cc1 | 98.6%
31 | Cc1cccc(C)c1Nc1nnc(-c2c[nH]c3ccccc23)o1 | 105%

Test system: COLO 205 colon
Experiment: as above
Settings: 1 µM

Row | Structure (SMILES) | growth [%]
32 | CC/C(=C(\c1ccc(O)cc1)c1ccc(OCCN(C)C(=O)COCCNC(=O)Cc2ccc3c(c2)CN([C@@H]2CCC(=O)NC2=O)C3=O)cc1)c1ccccc1 | 72.2
33 | CC/C(=C(\c1ccc(O)cc1)c1ccc(OCCN(C)C(=O)CCOCCNC(=O)c2ccc3c(c2)CN([C@@H]2CCC(=O)NC2=O)C3=O)cc1)c1ccccc1 | 95.4
34 | CC/C(=C(/c1ccc(O)cc1)c1ccc(OCCN(C)C(=O)CCOCCNC(=O)Cc2ccc3c(c2)CN([C@@H]2CCC(=O)NC2=O)C3=O)cc1)c1ccccc1 | 102
35 | CC/C(=C(/c1ccc(O)cc1)c1ccc(OCCN(C)C(=O)COCCOCCNC(=O)Cc2ccc3c(c2)CN([C@@H]2CCC(=O)NC2=O)C3=O)cc1)c1ccccc1 | 96.4
36 | CC/C(=C(\c1ccc(O)cc1)c1ccc(OCCNC)cc1)c1ccccc1 | 116
